Measured values published in the supplement of paper PMC10849652.
Targets with a hit are over-represented here; the source holds about 7,900 in all. About 0.6% of all pairs of compound and target were hits.

Assays:
Assay in all cases: log2 fold change, soluble protein after heating vs DMSO (PISA); higher = thermal stabilisation; K562 cells, 10 uM, 30 min; active = over 0.2 and 3.5 SD of the protein, either way, in both replicates (recomputed)
[1] = compound: CC1=C(C=C(C=C1)NC(=O)C2=CC(=CC=C2)C(C)(C)C#N)NC3=CC4=C(C=C3)N=CN(C4=O)C
In short: (§1)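 Quantification of soluble protein used TMTpro 16plex LC-MS/MS, with channel sums equalised. Samples were the supernatant after 21,000xg for 90 min of pooled aliquots from K562 cells (2×10^6 cells/mL) treated with 10 μM compound for 30 min, heated for 3 min over 48°C-58°C, and extracted in PBS with 0.5% NP-40 at 4°C. Values, from duplicates, describe thermal stability against control samples on a log2 fold-change scale.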

[2] = compound: CC1=C(C=C(C=C1)NC(=O)C2=CC(=CC=C2)N(C)C)NC(=O)C3=CC=C(C=C3)O
In short: as §1

[3] = compound: CC1=CC=C(C=C1)SC2=C3C=C(SC3=CN=C2)C(=O)N
In short: as §1

[4] = compound: CC1=NC(=CC=C1)C2=C(N=C(N2)C(C)(C)C)C3=CC4=NC=CN=C4C=C3
In short: as §1

Nexturastat A = compound: CCCCN(Cc1ccc(C(=O)NO)cc1)C(=O)Nc1ccccc1 [Nexturastat A]
In short: as §1

vemurafenib = compound: CCCS(=O)(=O)Nc1ccc(F)c(C(=O)c2c[nH]c3ncc(-c4ccc(Cl)cc4)cc23)c1F [vemurafenib]
In short: as §1

[5] = compound: CCCS(=O)(=O)Nc1ccc(F)c(C(=O)c2c[nH]c3ncc(Cl)cc23)c1F
In short: as §1

[6] = compound: CCCc1cc(C)[nH]c(=O)c1CNC(=O)c1cc(-c2ccnc(N3CCN(C)CC3)c2)cc2c1cnn2C(C)C
In short: as §1

givinostat = compound: CCN(CC)Cc1ccc2cc(COC(=O)Nc3ccc(C(=O)NO)cc3)ccc2c1 [givinostat]
In short: as §1

barasertib = compound: CCN(CCCOc1ccc2c(Nc3cc(CC(=O)Nc4cccc(F)c4)[nH]n3)ncnc2c1)CCOP(=O)(O)O [barasertib]
In short: as §1

[7] = compound: CC[C@@H]1C(=O)N(C)c2cnc(Nc3ccc(C(=O)NC4CCN(C)CC4)cc3OC)nc2N1C1CCCC1
In short: as §1

volasertib = compound: CC[C@@H]1C(=O)N(C)c2cnc(Nc3ccc(C(=O)N[C@H]4CC[C@H](N5CCN(CC6CC6)CC5)CC4)cc3OC)nc2N1C(C)C [volasertib]
In short: as §1

[8] = compound: CC[C@H](C)N1C=C(C2=C(C=C(C=C21)C3=CN=C(C=C3)N4CCNCC4)C(=O)NCC5=C(C=C(NC5=O)C)C)C
In short: as §1

epoxomicin = compound: CC[C@H](C)[C@@H](C(=O)N[C@@H]([C@@H](C)O)C(=O)N[C@@H](CC(C)C)C(=O)[C@]1(CO1)C)NC(=O)[C@H]([C@@H](C)CC)N(C)C(=O)C [epoxomicin]
In short: as §1

[9] = compound: CCn1c(C(=O)N(C2CC2)C2CC2)cc2c3c(ncn3C)c(Nc3cc(C)n(C)n3)nc21
In short: as §1

[10] = compound: CCn1cc(-c2ccnc3[nH]c(-c4cccc(CN(C)C)c4)cc23)c(-c2ccc(NC(=O)N(C)C)cc2)n1
In short: as §1

[11] = compound: CN(C)CC(=O)Nc1ccc2[nH]c(=O)c3ccccc3c2c1
In short: as §1

rosiglitazone = compound: CN(CCOC1=CC=C(C=C1)C[C@H]2C(=O)NC(=O)S2)C3=CC=CC=N3 (racemic) [rosiglitazone]
In short: as §1

[12] = compound: CN1C2=C(C3=C1C(=O)N(N=C3)CC4=CC(=CC=C4)N)SC(=C2)S(=O)C
In short: as §1

[13] = compound: CN1CCC(CNc2ccc3ncc(-c4cccc(OC(F)(F)F)c4)n3n2)CC1
In short: as §1

Measured: log2 fold change

CCNT1 (UniProt O60563)
inactive: [1] -0.033 | [2] -0.018 | [3] -0.02 | [4] 0.005 | Nexturastat A 0.218 | vemurafenib 0.027 | [5] 0.007 | [6] 0.023 | givinostat 0.022 | barasertib 0.022 | [7] 0.023 | volasertib -0.085 | [8] 0.069 | epoxomicin -0.063 | [9] 0.028 | [10] 0.035 | [11] -0.055 | rosiglitazone -0.024 | [12] 0.132 | [13] -0.036

CASP2 (UniProt P42575)
inactive: [1] 0.025 | [2] 0.001 | [3] 0.215 | [4] 0.056 | Nexturastat A 0.004 | vemurafenib 0.026 | [5] 0.193 | [6] 0.086 | givinostat 0.039 | barasertib 0.026 | [7] 0.058 | volasertib 0.112 | [8] 0.078 | epoxomicin 0.024 | [9] -0.016 | [10] -0.153 | [11] 0.031 | rosiglitazone 0.072 | [12] 0.008 | [13] -0.08

CCZ1 (UniProt P86791)
active: [13] -0.256
inactive: [1] -0.005 | [2] -0.029 | [3] 0.014 | [4] 0.035 | Nexturastat A 0.009 | vemurafenib 0.024 | [5] 0.011 | [6] -0.029 | givinostat 0.028 | barasertib -0.011 | [7] -0.199 | volasertib -0.113 | [8] -0.005 | epoxomicin 0.013 | [9] -0.011 | [10] 0.028 | [11] -0.002 | rosiglitazone 0.025 | [12] -0.002

COQ7 (UniProt Q99807)
UniProt Q99807, sequence (Q99807 whole entry, looked up): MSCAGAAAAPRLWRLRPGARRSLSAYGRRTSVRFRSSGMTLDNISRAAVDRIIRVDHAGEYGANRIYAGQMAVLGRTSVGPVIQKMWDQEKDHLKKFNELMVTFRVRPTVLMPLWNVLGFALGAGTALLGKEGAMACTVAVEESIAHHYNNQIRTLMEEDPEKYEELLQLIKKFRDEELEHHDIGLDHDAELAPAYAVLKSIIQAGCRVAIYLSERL
inactive: [1] 0.028 | [2] 0.086 | [3] 0.02 | [4] 0.018 | Nexturastat A -0.068 | vemurafenib -0.002 | [5] -0.061 | [6] -0.034 | givinostat -0.091 | barasertib 0.023 | [7] -0.035 | volasertib -0.009 | [8] -0.01 | epoxomicin 0.013 | [9] -0.005 | [10] -0.041 | [11] -0.047 | rosiglitazone 0.038 | [12] 0.023 | [13] -0.05

CDK16 isoform 2 (UniProt Q00536)
inactive: [1] 0.003 | [2] -0.017 | [3] 0.028 | [4] 0.021 | Nexturastat A -0.052 | vemurafenib -0.072 | [5] 0.027 | [6] -0.101 | givinostat -0.043 | barasertib -0.023 | [7] -0.049 | volasertib -0.316 | [8] -0.014 | epoxomicin 0.02 | [9] -0.113 | [10] 0.001 | [11] 0.041 | rosiglitazone 0.061 | [12] -0.074 | [13] 0.135

CDAN1 (UniProt Q8IWY9)
UniProt Q8IWY9, sequence (Q8IWY9 whole entry, looked up): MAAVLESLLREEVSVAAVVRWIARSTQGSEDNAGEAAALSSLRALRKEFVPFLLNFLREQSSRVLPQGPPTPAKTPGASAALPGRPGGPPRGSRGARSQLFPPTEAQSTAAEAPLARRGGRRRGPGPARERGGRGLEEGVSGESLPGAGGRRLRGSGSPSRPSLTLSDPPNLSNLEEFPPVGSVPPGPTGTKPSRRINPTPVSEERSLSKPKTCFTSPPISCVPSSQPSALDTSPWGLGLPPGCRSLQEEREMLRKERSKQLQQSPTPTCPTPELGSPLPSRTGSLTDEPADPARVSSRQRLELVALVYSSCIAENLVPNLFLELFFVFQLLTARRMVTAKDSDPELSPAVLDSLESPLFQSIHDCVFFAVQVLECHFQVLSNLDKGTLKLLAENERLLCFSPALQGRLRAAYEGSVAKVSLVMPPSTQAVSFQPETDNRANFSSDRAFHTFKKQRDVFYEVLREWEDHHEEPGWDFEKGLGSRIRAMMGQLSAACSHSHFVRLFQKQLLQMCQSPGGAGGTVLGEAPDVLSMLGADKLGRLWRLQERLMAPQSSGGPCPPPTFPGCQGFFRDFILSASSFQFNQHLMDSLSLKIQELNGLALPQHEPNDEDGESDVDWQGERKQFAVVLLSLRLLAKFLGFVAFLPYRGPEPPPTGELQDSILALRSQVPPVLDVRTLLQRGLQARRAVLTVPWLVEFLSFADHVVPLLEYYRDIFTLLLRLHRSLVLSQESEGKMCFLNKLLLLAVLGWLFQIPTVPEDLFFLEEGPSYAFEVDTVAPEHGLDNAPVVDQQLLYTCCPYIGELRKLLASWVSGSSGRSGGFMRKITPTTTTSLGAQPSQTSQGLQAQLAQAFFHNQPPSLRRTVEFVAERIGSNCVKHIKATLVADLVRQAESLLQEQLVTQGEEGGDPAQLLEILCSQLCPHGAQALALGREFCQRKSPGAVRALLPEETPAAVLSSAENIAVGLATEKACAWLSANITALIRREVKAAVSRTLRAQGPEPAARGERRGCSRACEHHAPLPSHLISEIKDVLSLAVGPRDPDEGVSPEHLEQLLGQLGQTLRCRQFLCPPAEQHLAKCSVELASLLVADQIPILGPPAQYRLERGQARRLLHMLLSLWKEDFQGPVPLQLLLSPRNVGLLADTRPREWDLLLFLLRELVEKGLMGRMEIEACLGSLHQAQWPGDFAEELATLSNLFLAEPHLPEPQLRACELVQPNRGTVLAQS
inactive: [1] 0.039 | [2] 0.046 | [3] -0.071 | [4] -0.022 | Nexturastat A -0.192 | vemurafenib -0.067 | [5] 0.077 | [6] 0.022 | givinostat 0.023 | barasertib 0.002 | [7] -0.079 | volasertib -0.15 | [8] -0.041 | epoxomicin 0.014 | [9] 0.04 | [10] -0.047 | [11] -0.058 | rosiglitazone 0.045 | [12] -0.022 | [13] -0.001

CCDC57 (UniProt Q2TAC2)
UniProt Q2TAC2, sequence (Q2TAC2 whole entry, looked up): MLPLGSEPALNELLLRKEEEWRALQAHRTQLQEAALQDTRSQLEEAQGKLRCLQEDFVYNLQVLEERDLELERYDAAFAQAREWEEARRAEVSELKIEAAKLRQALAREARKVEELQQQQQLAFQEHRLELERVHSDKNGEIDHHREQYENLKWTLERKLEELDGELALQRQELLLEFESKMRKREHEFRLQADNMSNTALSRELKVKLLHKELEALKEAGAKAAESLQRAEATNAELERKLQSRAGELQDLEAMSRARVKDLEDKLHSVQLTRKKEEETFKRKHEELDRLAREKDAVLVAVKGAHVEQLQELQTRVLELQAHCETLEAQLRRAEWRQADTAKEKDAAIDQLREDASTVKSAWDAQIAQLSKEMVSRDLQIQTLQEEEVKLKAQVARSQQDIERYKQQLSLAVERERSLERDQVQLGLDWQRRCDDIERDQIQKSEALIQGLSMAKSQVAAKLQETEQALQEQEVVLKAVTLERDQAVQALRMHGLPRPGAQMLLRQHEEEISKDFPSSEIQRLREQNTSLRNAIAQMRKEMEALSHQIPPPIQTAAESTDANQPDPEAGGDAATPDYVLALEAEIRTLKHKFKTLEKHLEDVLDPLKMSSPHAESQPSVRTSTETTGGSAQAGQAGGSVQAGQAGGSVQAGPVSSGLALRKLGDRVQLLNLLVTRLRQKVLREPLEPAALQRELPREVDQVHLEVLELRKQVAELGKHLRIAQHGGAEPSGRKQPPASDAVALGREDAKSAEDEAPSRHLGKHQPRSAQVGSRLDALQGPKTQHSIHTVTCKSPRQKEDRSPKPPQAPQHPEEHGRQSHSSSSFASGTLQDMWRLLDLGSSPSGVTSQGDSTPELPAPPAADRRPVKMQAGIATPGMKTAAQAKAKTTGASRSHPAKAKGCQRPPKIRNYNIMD
inactive: [1] 0.004 | [2] 0.02 | [3] 0.032 | [4] -0.01 | Nexturastat A -0.049 | vemurafenib 0 | [5] 0.013 | [6] -0.047 | givinostat 0.027 | barasertib 0.015 | [7] -0.033 | volasertib 0.012 | [8] -0.043 | epoxomicin -0.059 | [9] 0.036 | [11] -0.034 | rosiglitazone 0.018

CDK5RAP1 (UniProt Q96SZ6)
UniProt Q96SZ6, sequence (Q96SZ6 whole entry, looked up): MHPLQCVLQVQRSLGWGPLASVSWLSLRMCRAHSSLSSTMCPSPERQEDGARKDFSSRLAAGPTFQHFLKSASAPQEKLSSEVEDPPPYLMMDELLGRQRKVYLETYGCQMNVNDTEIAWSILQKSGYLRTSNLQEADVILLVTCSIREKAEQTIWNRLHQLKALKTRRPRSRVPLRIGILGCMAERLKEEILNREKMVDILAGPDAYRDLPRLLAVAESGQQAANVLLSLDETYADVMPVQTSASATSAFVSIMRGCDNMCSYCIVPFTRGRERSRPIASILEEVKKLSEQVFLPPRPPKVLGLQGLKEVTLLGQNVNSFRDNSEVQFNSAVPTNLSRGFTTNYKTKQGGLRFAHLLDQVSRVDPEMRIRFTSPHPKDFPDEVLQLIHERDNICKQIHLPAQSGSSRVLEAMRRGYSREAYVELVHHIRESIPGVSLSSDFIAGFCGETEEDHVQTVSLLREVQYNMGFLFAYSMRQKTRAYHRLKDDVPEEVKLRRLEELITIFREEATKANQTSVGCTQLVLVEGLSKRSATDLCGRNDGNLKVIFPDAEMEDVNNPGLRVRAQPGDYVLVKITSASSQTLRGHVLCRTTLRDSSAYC
active: [13] -0.254
inactive: [1] 0.014 | [2] -0.04 | [3] 0.002 | [4] 0.05 | Nexturastat A -0.065 | vemurafenib -0.007 | [5] -0.035 | [6] 0.066 | givinostat -0.166 | barasertib -0.005 | [7] -0.119 | volasertib -0.064 | [8] 0.071 | epoxomicin 0.033 | [9] 0.001 | [10] -0.086 | [11] -0.006 | rosiglitazone 0.036 | [12] -0.074

CS (UniProt O75390)
UniProt O75390, sequence (O75390 whole entry, looked up): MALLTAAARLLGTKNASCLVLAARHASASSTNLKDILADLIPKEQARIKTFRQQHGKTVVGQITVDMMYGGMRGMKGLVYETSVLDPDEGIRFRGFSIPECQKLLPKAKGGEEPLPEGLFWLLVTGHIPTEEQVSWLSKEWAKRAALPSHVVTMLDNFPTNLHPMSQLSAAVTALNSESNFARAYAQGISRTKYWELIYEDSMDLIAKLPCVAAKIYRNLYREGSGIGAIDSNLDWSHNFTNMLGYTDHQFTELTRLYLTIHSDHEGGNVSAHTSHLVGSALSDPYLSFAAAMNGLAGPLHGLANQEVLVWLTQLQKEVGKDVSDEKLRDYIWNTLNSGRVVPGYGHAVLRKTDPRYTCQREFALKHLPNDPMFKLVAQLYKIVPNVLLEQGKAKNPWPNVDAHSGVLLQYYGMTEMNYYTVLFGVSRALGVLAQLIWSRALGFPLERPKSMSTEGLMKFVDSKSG
inactive: [1] -0.026 | [2] -0.002 | [3] 0.014 | [4] 0.07 | Nexturastat A -0.125 | vemurafenib 0.023 | [5] 0.033 | [6] 0 | givinostat -0.041 | barasertib 0.027 | [7] 0.04 | volasertib 0.158 | [8] 0.027 | epoxomicin 0.01 | [9] 0.032 | [10] -0.059 | [11] 0.032 | rosiglitazone 0.083 | [12] -0.088
active: [13] -0.222

CHAC2 (UniProt Q8WUX2)
UniProt Q8WUX2, sequence (Q8WUX2 whole entry, looked up): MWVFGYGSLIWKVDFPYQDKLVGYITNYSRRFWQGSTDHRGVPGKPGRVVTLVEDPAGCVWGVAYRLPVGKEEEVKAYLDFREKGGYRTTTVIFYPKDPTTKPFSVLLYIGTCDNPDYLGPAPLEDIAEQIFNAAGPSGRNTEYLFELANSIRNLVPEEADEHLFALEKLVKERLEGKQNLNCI
inactive: [1] -0.001 | [2] 0.025 | [3] 0.037 | [4] 0.015 | Nexturastat A -0.026 | vemurafenib 0.04 | [5] 0.031 | [6] -0.08 | givinostat 0.007 | barasertib 0.079 | volasertib -0.227 | [8] 0.035 | epoxomicin -0.025 | [9] 0.039 | [10] -0.03 | [11] 0.002 | rosiglitazone 0.028 | [12] -0.04 | [13] 0.041
active: [7] -0.343

CNOT4 isoform 6 (UniProt O95628)
UniProt O95628, sequence (O95628 whole entry, looked up): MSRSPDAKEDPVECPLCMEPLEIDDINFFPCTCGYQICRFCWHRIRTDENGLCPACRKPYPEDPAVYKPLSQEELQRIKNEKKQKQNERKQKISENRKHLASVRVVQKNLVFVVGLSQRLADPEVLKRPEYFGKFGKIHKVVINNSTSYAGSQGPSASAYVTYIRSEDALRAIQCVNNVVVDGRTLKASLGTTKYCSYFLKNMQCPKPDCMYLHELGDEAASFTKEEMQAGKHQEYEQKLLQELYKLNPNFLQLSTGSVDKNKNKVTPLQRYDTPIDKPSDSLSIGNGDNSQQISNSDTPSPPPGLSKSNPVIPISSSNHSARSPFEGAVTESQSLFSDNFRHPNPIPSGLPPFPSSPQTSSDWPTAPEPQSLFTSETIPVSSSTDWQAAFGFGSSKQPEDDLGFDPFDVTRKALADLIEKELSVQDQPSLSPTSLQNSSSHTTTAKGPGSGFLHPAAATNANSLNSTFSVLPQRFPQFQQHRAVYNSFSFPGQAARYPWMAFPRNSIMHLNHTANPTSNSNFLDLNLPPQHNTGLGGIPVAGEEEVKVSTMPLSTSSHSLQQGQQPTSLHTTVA
inactive: [1] -0.056 | [2] -0.012 | [3] 0.005 | [4] 0.023 | Nexturastat A -0.122 | vemurafenib -0.014 | [5] -0.007 | [6] -0.069 | givinostat -0.064 | barasertib 0.007 | [7] -0.008 | volasertib -0.109 | [8] 0.031 | epoxomicin 0.006 | [9] 0.007 | [10] -0.056 | [11] 0.003 | rosiglitazone 0.036 | [12] 0.028 | [13] -0.095

CLUH, A0A494C0R8
inactive: [1] 0.008 | [2] -0.077 | [3] -0.02 | [4] 0.124 | Nexturastat A 0.068 | vemurafenib -0.121 | [5] -0.072 | [6] 0.016 | givinostat 0.092 | barasertib -0.043 | [7] 0.183 | volasertib 0.42 | [8] 0.006 | epoxomicin -0.017 | [9] 0.066 | [10] 0.078 | [11] 0.116 | rosiglitazone 0.068 | [12] 0.101 | [13] 0.203

COCH (UniProt O43405)
inactive: [1] 0.072 | [2] 0.053 | [3] 0.059 | [4] 0.005 | Nexturastat A 0.046 | vemurafenib -0.067 | [5] -0.05 | [6] 0.076 | givinostat -0.049 | barasertib 0 | [7] 0.117 | volasertib -0.08 | [8] -0.065 | epoxomicin -0.153 | [9] 0.054 | [10] 0.075 | [11] -0.127 | rosiglitazone -0.056 | [12] 0.007 | [13] 0.076

COX7C (UniProt P15954)
UniProt P15954, sequence (P15954 whole entry, looked up): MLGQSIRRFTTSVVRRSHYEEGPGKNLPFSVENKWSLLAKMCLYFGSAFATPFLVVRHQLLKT
inactive: [1] -0.057 | [2] -0.187 | [3] -0.01 | [4] 0.088 | Nexturastat A 0.027 | vemurafenib -0.018 | [5] -0.085 | [6] 0.143 | givinostat -0.271 | barasertib 0.061 | [7] 0.035 | volasertib -0.163 | [8] -0.114 | epoxomicin 0.203 | [9] -0.01 | [10] 0.095 | [11] -0.058 | rosiglitazone -0.025 | [12] -0.026 | [13] -0.052

CDC25B isoform 4 (UniProt P30305)
UniProt P30305, sequence (P30305 whole entry, looked up): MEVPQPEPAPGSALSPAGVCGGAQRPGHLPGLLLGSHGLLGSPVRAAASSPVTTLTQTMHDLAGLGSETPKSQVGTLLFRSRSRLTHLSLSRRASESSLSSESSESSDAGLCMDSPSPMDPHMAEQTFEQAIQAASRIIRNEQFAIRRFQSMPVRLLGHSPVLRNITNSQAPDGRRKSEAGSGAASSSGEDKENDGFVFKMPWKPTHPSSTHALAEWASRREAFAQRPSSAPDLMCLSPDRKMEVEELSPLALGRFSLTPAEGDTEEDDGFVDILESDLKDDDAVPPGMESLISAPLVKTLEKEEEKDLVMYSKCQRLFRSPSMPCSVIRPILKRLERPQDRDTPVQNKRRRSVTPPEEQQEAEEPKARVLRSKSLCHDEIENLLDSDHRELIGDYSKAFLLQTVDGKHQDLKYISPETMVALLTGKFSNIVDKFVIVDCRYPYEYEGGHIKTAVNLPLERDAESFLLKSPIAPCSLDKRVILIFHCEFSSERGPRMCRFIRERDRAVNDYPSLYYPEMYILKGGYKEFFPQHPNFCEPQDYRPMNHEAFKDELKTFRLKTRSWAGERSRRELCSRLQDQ
inactive: [1] 0.203 | [2] -0.022 | [3] -0.008 | [4] -0.004 | Nexturastat A -0.039 | vemurafenib 0.054 | [5] -0.077 | [6] -0.352 | givinostat 0.032 | barasertib -0.044 | [7] -0.003 | volasertib -0.049 | [8] -0.266 | epoxomicin 0.1 | [9] -0.031 | [10] -0.092 | [11] -0.021 | rosiglitazone -0.012 | [13] -0.081
